Results published in publication PMC7862700, “An all-to-all approach to the identification of sequence-specific readers for epigenetic DNA modifications on cytosine”.

Legend:
Assay in all cases: DAPPL (digital affinity profiling via proximity ligation, sequencing); 10 mM Tris-HCl pH 7.5, 50 mM NaCl, 1 mM DTT, 4% glycerol, room temperature, 30 min; GST-TFs on glutathione beads, 16-mer random dsDNA library, 0.1% formaldehyde crosslink after washing; high values mean tight binding
Settings in all cases: protein: recombinant; tags: N-terminal GST; dsDNA, one strand shown
FLI1 = target: T1, FLI1 (Homo sapiens, UniProt Q01543 1-452)
T1 sequence: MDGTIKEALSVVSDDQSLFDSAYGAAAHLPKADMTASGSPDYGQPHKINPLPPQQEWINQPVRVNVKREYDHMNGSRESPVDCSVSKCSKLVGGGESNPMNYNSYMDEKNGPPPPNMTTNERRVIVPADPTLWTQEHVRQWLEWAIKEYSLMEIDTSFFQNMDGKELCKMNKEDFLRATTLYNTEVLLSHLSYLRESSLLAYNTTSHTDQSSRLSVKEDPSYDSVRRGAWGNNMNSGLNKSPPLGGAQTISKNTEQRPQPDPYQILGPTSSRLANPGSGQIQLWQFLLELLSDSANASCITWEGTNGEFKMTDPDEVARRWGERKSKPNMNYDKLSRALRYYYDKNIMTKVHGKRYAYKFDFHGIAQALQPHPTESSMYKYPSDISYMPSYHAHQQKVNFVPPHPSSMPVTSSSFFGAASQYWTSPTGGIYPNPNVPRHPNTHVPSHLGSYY
Procedure, shortened: (§1)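 Yeast served to express human transcription factors as GST fusions, which were then captured on glutathione beads and labelled with DNA barcodes. Pooled with a tag-only sample, they were incubated with 200 nmole of a 16-mer random double-stranded DNA library for 30 min at room temperature in Tris/NaCl/DTT/glycerol buffer, washed, crosslinked with 0.1% formaldehyde, ligated by proximity, amplified by PCR and sequenced. Dividing each hexamer's read frequency for a factor by its frequency for the tag-only sample gives the binding signal.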

ELK1 = target: T2, ELK1 (Homo sapiens, UniProt P19419 1-428)
T2 sequence: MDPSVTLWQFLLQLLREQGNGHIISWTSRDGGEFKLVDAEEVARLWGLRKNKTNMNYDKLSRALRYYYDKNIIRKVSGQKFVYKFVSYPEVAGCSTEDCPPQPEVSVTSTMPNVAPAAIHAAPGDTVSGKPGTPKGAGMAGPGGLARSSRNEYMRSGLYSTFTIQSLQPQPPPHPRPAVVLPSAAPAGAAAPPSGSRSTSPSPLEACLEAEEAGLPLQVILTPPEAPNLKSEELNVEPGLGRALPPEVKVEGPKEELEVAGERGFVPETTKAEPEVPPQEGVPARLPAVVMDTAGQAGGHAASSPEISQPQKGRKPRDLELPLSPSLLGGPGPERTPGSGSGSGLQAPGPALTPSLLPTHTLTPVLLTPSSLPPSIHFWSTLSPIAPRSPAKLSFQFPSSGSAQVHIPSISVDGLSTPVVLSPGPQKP
Procedure, shortened: as §1

GABPA = target: T3, GABPA (Homo sapiens, UniProt Q06546 1-454)
T3 sequence: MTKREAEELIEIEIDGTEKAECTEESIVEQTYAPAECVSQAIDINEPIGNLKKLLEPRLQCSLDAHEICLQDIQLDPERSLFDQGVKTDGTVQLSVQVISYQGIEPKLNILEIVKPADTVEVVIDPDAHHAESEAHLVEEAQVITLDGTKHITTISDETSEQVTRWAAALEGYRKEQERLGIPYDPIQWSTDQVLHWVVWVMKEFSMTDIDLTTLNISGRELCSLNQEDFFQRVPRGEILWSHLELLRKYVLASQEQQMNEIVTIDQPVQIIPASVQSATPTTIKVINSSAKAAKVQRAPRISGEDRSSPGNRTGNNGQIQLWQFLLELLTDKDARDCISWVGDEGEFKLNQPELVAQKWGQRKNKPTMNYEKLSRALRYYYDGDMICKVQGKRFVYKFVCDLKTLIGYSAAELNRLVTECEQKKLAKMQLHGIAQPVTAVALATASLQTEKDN
Procedure, shortened: as §1

ERG = target: T4, ERG (Homo sapiens, UniProt P11308 1-479)
T4 sequence: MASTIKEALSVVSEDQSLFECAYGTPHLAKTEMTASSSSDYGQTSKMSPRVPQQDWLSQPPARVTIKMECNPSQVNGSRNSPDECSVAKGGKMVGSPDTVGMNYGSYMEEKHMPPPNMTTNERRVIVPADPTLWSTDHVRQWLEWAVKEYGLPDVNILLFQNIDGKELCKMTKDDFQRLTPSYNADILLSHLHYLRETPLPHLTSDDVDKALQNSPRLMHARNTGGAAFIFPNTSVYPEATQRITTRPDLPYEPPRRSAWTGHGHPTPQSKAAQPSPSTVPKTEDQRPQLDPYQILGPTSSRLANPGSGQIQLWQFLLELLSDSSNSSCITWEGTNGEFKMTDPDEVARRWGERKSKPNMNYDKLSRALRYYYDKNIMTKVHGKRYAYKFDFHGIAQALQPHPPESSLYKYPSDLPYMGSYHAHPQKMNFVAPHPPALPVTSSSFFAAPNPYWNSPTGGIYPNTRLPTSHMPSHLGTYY
Procedure, shortened: as §1

ELF1 = ELF1 (Homo sapiens, UniProt P32519 1-619)
Procedure, shortened: as §1

SPI1 = SPI1 (Homo sapiens, UniProt P17947 1-270)
Procedure, shortened: as §1

SPIB = SPIB (Homo sapiens, UniProt Q01892 1-262)
Procedure, shortened: as §1

ELK3 = target: T5, ELK3 (Homo sapiens, UniProt P41970 1-407)
T5 sequence: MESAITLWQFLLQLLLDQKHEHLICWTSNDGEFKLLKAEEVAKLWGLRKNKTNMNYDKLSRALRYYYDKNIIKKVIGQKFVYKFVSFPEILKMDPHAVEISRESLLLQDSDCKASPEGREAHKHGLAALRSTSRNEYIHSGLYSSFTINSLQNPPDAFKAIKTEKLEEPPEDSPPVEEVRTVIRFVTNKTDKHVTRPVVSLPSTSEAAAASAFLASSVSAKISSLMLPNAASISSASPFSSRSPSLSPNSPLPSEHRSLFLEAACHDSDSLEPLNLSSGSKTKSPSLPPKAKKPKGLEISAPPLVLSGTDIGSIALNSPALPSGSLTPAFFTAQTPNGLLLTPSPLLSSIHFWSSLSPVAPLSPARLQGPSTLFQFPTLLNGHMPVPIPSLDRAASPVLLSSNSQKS
Procedure, shortened: as §1

EHF = target: T6, EHF (Homo sapiens, UniProt Q9NZC4 1-300)
T6 sequence: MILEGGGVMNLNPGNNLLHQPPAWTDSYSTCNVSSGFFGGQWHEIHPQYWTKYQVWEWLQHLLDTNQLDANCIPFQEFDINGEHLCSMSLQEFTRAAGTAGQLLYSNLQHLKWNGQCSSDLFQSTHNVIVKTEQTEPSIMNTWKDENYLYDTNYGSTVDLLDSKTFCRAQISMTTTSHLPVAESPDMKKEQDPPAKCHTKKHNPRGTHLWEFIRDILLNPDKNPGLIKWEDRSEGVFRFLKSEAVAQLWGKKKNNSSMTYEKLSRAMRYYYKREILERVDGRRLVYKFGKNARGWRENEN
Procedure, shortened: as §1

Sequence of SPIB (Q01892 whole entry): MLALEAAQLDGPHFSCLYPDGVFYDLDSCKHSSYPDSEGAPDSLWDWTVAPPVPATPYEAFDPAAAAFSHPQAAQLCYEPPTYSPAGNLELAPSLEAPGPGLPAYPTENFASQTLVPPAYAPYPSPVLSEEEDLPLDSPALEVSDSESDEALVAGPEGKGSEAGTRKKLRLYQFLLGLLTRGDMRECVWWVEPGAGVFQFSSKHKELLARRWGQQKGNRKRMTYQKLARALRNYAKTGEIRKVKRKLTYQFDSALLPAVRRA
Sequence of ELF1 (P32519 whole entry): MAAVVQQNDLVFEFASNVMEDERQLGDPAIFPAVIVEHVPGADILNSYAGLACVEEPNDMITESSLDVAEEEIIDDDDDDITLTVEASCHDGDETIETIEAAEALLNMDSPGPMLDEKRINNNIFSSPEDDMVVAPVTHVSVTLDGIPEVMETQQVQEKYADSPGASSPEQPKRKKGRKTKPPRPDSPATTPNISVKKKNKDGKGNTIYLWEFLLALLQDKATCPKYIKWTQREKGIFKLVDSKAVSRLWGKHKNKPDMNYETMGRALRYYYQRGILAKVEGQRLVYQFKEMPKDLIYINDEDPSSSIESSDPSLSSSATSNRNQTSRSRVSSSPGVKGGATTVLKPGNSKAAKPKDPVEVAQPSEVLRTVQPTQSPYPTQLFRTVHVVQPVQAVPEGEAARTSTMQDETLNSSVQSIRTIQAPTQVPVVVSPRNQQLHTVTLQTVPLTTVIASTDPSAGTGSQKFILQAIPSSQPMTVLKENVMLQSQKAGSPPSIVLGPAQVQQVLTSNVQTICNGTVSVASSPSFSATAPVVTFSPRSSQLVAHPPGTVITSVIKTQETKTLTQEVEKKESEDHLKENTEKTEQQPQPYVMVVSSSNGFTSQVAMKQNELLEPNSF

Sequence | binding signal (FLI1) | binding signal (ELK1) | binding signal (GABPA) | binding signal (ERG) | binding signal (ELF1) | binding signal (SPI1) | binding signal (SPIB) | binding signal (ELK3) | binding signal (EHF)
CAATCA | 1.11 fold enrichment (6-mer frequency, TF over GST control) | 1.11 fold enrichment (6-mer frequency, TF over GST control) | 1.24 fold enrichment (6-mer frequency, TF over GST control) | 1.14 fold enrichment (6-mer frequency, TF over GST control) | 1.19 fold enrichment (6-mer frequency, TF over GST control) | 1.08 fold enrichment (6-mer frequency, TF over GST control) | 1.1 fold enrichment (6-mer frequency, TF over GST control) | 1.05 fold enrichment (6-mer frequency, TF over GST control) | –
TAAAGC | 1.03 fold enrichment (6-mer frequency, TF over GST control) | 1.12 fold enrichment (6-mer frequency, TF over GST control) | 1.11 fold enrichment (6-mer frequency, TF over GST control) | – | 1.05 fold enrichment (6-mer frequency, TF over GST control) | 1.05 fold enrichment (6-mer frequency, TF over GST control) | 1.06 fold enrichment (6-mer frequency, TF over GST control) | 1.09 fold enrichment (6-mer frequency, TF over GST control) | 1.02 fold enrichment (6-mer frequency, TF over GST control)
AAGACT | 1.09 fold enrichment (6-mer frequency, TF over GST control) | 1.12 fold enrichment (6-mer frequency, TF over GST control) | 1.06 fold enrichment (6-mer frequency, TF over GST control) | 1.1 fold enrichment (6-mer frequency, TF over GST control) | 1.08 fold enrichment (6-mer frequency, TF over GST control) | 1.12 fold enrichment (6-mer frequency, TF over GST control) | 1.08 fold enrichment (6-mer frequency, TF over GST control) | 1.14 fold enrichment (6-mer frequency, TF over GST control) | –
AGACCT | 1.01 fold enrichment (6-mer frequency, TF over GST control) | 1.04 fold enrichment (6-mer frequency, TF over GST control) | 1.02 fold enrichment (6-mer frequency, TF over GST control) | 1 fold enrichment (6-mer frequency, TF over GST control) | 1.05 fold enrichment (6-mer frequency, TF over GST control) | 1.06 fold enrichment (6-mer frequency, TF over GST control) | – | 1.01 fold enrichment (6-mer frequency, TF over GST control) | –
GAATAC | 1.1 fold enrichment (6-mer frequency, TF over GST control) | 1.1 fold enrichment (6-mer frequency, TF over GST control) | 1.11 fold enrichment (6-mer frequency, TF over GST control) | – | 1.08 fold enrichment (6-mer frequency, TF over GST control) | – | – | – | –
GCTTTT | 1.06 fold enrichment (6-mer frequency, TF over GST control) | 1.05 fold enrichment (6-mer frequency, TF over GST control) | 1.16 fold enrichment (6-mer frequency, TF over GST control) | 1 fold enrichment (6-mer frequency, TF over GST control) | 1.09 fold enrichment (6-mer frequency, TF over GST control) | 1.33 fold enrichment (6-mer frequency, TF over GST control) | 1.16 fold enrichment (6-mer frequency, TF over GST control) | 1.11 fold enrichment (6-mer frequency, TF over GST control) | –
TGTTCG | 1.19 fold enrichment (6-mer frequency, TF over GST control) | 1.1 fold enrichment (6-mer frequency, TF over GST control) | 1.07 fold enrichment (6-mer frequency, TF over GST control) | 1.04 fold enrichment (6-mer frequency, TF over GST control) | – | 1.06 fold enrichment (6-mer frequency, TF over GST control) | 1.09 fold enrichment (6-mer frequency, TF over GST control) | 1.03 fold enrichment (6-mer frequency, TF over GST control) | 1.2 fold enrichment (6-mer frequency, TF over GST control)
